PG9 Ab binder: binds the HIV-1 gp120 antibody PG9; TR-FRET gp120-PG9 antibody binding; inhibition, % at 6.7 µM; 0.43% of 360,000 active; in the data active means inhibition above about 8.5%
SKN-1 inh: blocks SKN-1 activity in C. elegans | 0.49% of 360,000 active | C. elegans VP596 Pgst-4::GFP/RFP ratio, acrylamide-induced, 24 h | AID 624304 | inhibition, % at 21.8 µM;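 active means interference check ratio from 0.5 to 1.5 plus GFP to RFP signal ratio inhibition reaching or exceeding a fixed threshold, cut at about 30% in these data, passing the limit was not always enough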
EP2 antag: EP2 receptor (human) inhibition | 0.52% of 260,000 active | inhibition, % at 25 µM | C6 glioma cells expressing human EP2, cAMP TR-FRET; cells stimulated with saturating PGE2 | P43116 | AID 1422;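 active means percent inhibition above 40 after rounding to a whole number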;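 further: rat C6 glioma host cells with rolipram phosphodiesterase inhibitor present; the protocol text gives 20 µM as final concentration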
Target sequence (P43116 whole entry, looked up): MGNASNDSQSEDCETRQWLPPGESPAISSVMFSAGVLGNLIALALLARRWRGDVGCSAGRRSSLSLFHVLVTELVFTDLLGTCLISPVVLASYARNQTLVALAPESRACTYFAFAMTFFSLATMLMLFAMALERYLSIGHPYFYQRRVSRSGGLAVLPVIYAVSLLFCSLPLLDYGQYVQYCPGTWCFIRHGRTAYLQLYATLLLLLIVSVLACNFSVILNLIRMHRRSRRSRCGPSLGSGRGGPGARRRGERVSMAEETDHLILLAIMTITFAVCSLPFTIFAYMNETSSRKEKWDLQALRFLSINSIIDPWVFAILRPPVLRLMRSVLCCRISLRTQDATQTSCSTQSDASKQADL
Rev-erbA mod: Rev-erb alpha (human) modulation | P20393 | 0.79% of 370,000 active | activity, % at 10 µM | Rev-erbα–FITC-DNA binding, fluorescence polarization, 90 min;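 active means activity above about 14%, limit read from the data; passing the limit was not always enough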;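 further: 0% = DMSO wells with 35 nM protein and 100% = DMSO wells with 750 nM protein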
EP2 modulator: modulators of human EP2 prostaglandin E2 receptor; 0.83% of 260,000 active; EP2-expressing cells, cAMP HTRF FRET, PGE2 co-stimulation; AID 940; induction, % at 25 µM;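 active means compounds whose cAMP rise, as percent of the full-agonist control response, exceeds 60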;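 further: rat C6 glioma line stably carrying human EP2 under a CMV promoter; the protocol text gives 20 µM as final concentration; 100% = response of wells given 1 µM PGE2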
RAM inhibit: inhibitors of the yeast RAM network | S. cerevisiae dse1pr::URA3 reporter, 5-FOA growth OD615, 2 d; analog-sensitive cbk1-as2 kinase mutant strain | inhibition, % at 50 µM | 1.8% of 190,000 active;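 active means inhibition above a set limit, 3 SD over mean compound inhibition, cut at about 8.4% in these data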;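 further: 0% = DMSO-only wells with no growth and 100% = 10 µM 1-NA-PP1 full growth; inhibition rescues growth on 5-FOA so higher OD means more RAM inhibition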
EP2 cAMP induct: human EP2 receptor cAMP induction, negative in counter-screens. shares compounds with EP2 modulator. C6 glioma EP2 cells, cAMP HTRF induction; plus low (about EC15) PGE2 agonist. calls only at 20 µM (by protocol). 47% of 1,300 active. AID 1080;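 active means cAMP induction above 50% in the main assay while under 30% in all four parallel counter assays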;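 further: rat C6 glioma cells stably expressing human EP2 receptor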
* = called active by the depositor. The list is not random: actives were taken first. Their share in the collection is about 2.9%.

For O=C(Nc1nc2ccsc2c(=O)s1)c1ccco1 the results were PG9 Ab binder 0, SKN-1 inh 0, EP2 antag 9, Rev-erbA mod 3 and EP2 modulator 10.
Screening COc1cccc(C(=O)N2CCC(n3nnc4ccccc4c3=O)CC2)c1OC returned EP2 modulator 12.
For CCN1CCN(C(c2ccc(C)cc2)c2nnnn2C2CCCCC2)CC1 (stereo not drawn) the results were EP2 antag 7 and EP2 modulator -23.
CCOc1ccc(OCC)c(NC(=O)CN2CCN(c3cc(C)ccc3C)CC2)c1 was read as PG9 Ab binder -3, SKN-1 inh -5, EP2 antag 11, Rev-erbA mod 5, EP2 modulator 78*, RAM inhibit 8.7* and EP2 cAMP induct active.
`COc1ccc(NC(=O)CSc2nnc(-c3ccc(OC)cc3)n2-c2ccc(OC)cc2)cc1` gave EP2 antag 7 and EP2 modulator -7.
Screening CCC(=O)Oc1ccc(C(CC)C(CC)c2ccc(OC(=O)CC)cc2)cc1 (stereo not drawn) returned PG9 Ab binder -1, SKN-1 inh 5, EP2 antag 9, Rev-erbA mod 0, EP2 modulator 69*, RAM inhibit 7 and EP2 cAMP induct active.
CCOC(=O)c1c(/N=C/C2C(=O)CCCC2=O)sc2c1CCCC2 was read as PG9 Ab binder 0, SKN-1 inh 1, EP2 antag 3, Rev-erbA mod 2, EP2 modulator 52, RAM inhibit 2 and EP2 cAMP induct inactive.
For CCOC(=O)C1=NN(c2ccc(C)cc2)C2(S1)SC(C(C)=O)=C(C)N2c1ccccc1 (stereo not drawn) the results were PG9 Ab binder 1, SKN-1 inh 2, EP2 antag 5, Rev-erbA mod 2, EP2 modulator 74*, RAM inhibit 1 and EP2 cAMP induct active.
For Nc1ccc(SC(F)(F)F)cc1C(=O)c1ccccc1 the results were PG9 Ab binder 1, SKN-1 inh 6, Rev-erbA mod 2, EP2 modulator 69*, RAM inhibit -2 and EP2 cAMP induct inactive.
For O=C(c1ccc(Cl)cc1)C1CCN(C(=S)NCc2ccco2)CC1 the results were EP2 antag 11 and EP2 modulator -61.
For NS(=O)(=O)c1ccc(NCc2cnc3ccccc3n2)cc1 the results were PG9 Ab binder 2, SKN-1 inh 3, EP2 antag 10, Rev-erbA mod 4, EP2 modulator 71* and EP2 cAMP induct inactive.
CCCOP(=O)(OCCC)c1nc(-c2ccccc2)oc1NCc1ccccc1 was read as PG9 Ab binder -3, SKN-1 inh 0, EP2 antag 15, Rev-erbA mod -1, EP2 modulator 94*, RAM inhibit 2 and EP2 cAMP induct active.
`CCCC(=O)Nc1ccccc1Sc1ncnc2scc(-c3ccccc3)c12` gave PG9 Ab binder -2, SKN-1 inh 0, EP2 antag 6, Rev-erbA mod 3, EP2 modulator 68*, RAM inhibit 1 and EP2 cAMP induct inactive.
Screening Cc1ccc(-c2nc3ccccc3nc2Cl)cc1 returned PG9 Ab binder 0, SKN-1 inh 20, EP2 antag 8, Rev-erbA mod 14, EP2 modulator 65*, RAM inhibit 8.4* and EP2 cAMP induct inactive.
`Cc1ccc(S(=O)(=O)N2CCC(c3nc4cc(C)c(C)cc4[nH]3)CC2)cc1` gave EP2 antag 7 and EP2 modulator -110.
For COc1nc(-c2ccccc2)nnc1-c1ccccc1 the results were PG9 Ab binder -2, SKN-1 inh 52*, EP2 antag 5, Rev-erbA mod 2, EP2 modulator 75*, RAM inhibit 1 and EP2 cAMP induct inactive.
For O=C(CN1CCN(Cc2ccccc2)CC1)Nc1ccccc1-c1ccccc1 the results were PG9 Ab binder -1, SKN-1 inh -1, EP2 antag 18, Rev-erbA mod -6, EP2 modulator 66*, RAM inhibit -1 and EP2 cAMP induct inactive.
Screening C=CCn1c(=O)c2c(nc3n2CCN3c2cccc(Cl)c2C)n(C)c1=O returned PG9 Ab binder 1, SKN-1 inh 19, EP2 antag 6, Rev-erbA mod 0, EP2 modulator 9 and RAM inhibit 1.
CC(Oc1ccc(Cl)cc1Cl)C(=O)Nc1nnc(C(F)(F)F)s1 (stereo not drawn) was read as EP2 antag 8 and EP2 modulator -38.
Screening Cc1ccc(N=N/C(=C\O)C(=O)c2ccc(Cl)cc2)cc1 returned PG9 Ab binder 1, SKN-1 inh 6, EP2 antag 6, Rev-erbA mod 1, EP2 modulator 89*, RAM inhibit 5 and EP2 cAMP induct active.
CC(C)Sc1cc(N2CCOCC2)nc(-c2ccccc2)n1 was read as PG9 Ab binder 0, SKN-1 inh 4, EP2 antag 2, Rev-erbA mod -1, EP2 modulator 74*, RAM inhibit 1 and EP2 cAMP induct active.
For COc1ccc(-c2cc(-c3n[nH]c(=S)n3-c3cccc4ccccc34)[nH]n2)cc1 the results were PG9 Ab binder -1, SKN-1 inh 1, EP2 antag 4, Rev-erbA mod -6, EP2 modulator 67*, RAM inhibit 1 and EP2 cAMP induct inactive.
COc1ccc(S(=O)(=O)N(Cc2cccs2)C2CCCC2)cc1 was read as PG9 Ab binder -2, SKN-1 inh 10, EP2 antag 5, Rev-erbA mod 8, EP2 modulator 81*, RAM inhibit 2 and EP2 cAMP induct active.
`CCSc1cc(N2CCOCC2)nc(-c2ccc(Cl)cc2)n1` gave PG9 Ab binder 1, SKN-1 inh 0, EP2 antag 15, Rev-erbA mod 4, EP2 modulator 76*, RAM inhibit 11* and EP2 cAMP induct active.
For CC(C)NC(=O)NC(=O)CSc1nnc(COc2ccccc2F)n1C(C)C1CC2CCC1C2 (stereo not drawn) the results were SKN-1 inh 3, EP2 antag 6, Rev-erbA mod 6, EP2 modulator 57, RAM inhibit 5 and EP2 cAMP induct inactive.
Screening Cc1ccc(NCc2ccccc2OCc2ccccc2F)cc1 returned PG9 Ab binder -2, SKN-1 inh 16, EP2 antag 9, Rev-erbA mod -4, EP2 modulator 76*, RAM inhibit 1 and EP2 cAMP induct inactive.
For Cc1ccc(-c2nnn3c2nc(Cl)c2ccccc23)cc1 the results were PG9 Ab binder 0, SKN-1 inh 3, EP2 antag 8, Rev-erbA mod -2, EP2 modulator 15 and RAM inhibit 2.
Screening Cc1ccc(S(=O)(=O)NCC(=O)N(c2ccccc2)C(C(=O)NCc2ccccc2)c2ccco2)cc1 (stereo not drawn) returned PG9 Ab binder 0, SKN-1 inh 0, EP2 antag 7, Rev-erbA mod 0, EP2 modulator 68*, RAM inhibit 5 and EP2 cAMP induct inactive.

Compound activity from PubChem.
